# This is a sample that favours compounds with a hit; in the whole collection about 2.4% have one here.
# APOBEC3A inh: inhibitors of human APOBEC3A DNA deaminase | actives 0.41% (n = 330,000) | inhibition, % at 20 µM | recombinant A3A, FAM/TAMRA ssDNA deamination fluorescence | P31941;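 active = at least 40% inhibition at 20 µM here, with at most 30% in a related deaminase screen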;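 note: plate controls were A3A with DMSO for no effect and wells lacking A3A enzyme for full effect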
# CendR NRP1 mod: modulators of CendR peptide binding to human neuropilin-1 | O14786 | FAM-RPARPAR peptide binding to NRP-1, fluorescence polarization | inhibition, % at 25 µM | actives 0.85% (n = 360,000) | AID 602438;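 active = inhibition or corrected inhibition above about 18%, plus a signal ratio from 0.5 to 1.5, limit read from the data, passing the limit was not always enough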
# ADAM10 inh: ADAM10 inhibition, QFRET primary screen | actives 0.62% (n = 370,000) | recombinant ADAM10, EDANS/DABCYL FRET peptide cleavage, 3 h | AID 720582 | inhibition, % at 7 µM | O14672;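 active = inhibition above a per-campaign cutoff equal to the mean of compounds falling between control-based bounds plus 3 SD, cut at about 20% in these data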;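 note: 0% = DMSO wells while the 100% control is not disclosed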
# Target sequence (O14672 214-748 limits assumed): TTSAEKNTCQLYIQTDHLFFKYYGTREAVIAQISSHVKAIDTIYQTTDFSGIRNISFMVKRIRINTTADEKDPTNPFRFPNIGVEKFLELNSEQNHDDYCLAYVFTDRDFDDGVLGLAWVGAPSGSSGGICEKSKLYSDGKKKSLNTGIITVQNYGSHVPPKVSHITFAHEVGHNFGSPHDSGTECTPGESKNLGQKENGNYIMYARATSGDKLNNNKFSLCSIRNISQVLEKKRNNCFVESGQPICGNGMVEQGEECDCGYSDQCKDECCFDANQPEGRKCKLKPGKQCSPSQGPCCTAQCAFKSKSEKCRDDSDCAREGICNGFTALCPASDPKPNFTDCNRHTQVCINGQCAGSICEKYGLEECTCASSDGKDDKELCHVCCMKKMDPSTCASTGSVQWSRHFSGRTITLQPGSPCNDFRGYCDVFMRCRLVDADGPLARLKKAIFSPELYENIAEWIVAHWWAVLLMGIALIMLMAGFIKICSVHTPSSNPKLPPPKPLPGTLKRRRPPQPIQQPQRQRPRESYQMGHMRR
# ADAM17 inh: inhibitors of human ADAM17; recombinant ADAM17, EDANS/DABCYL FRET peptide cleavage; inhibition, % at 6.95 µM; actives 0.83% (n = 370,000); P78536; AID 720648;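 active = inhibition above the mean of compounds lying between control limits plus 3 SD, set per campaign, cut at about 8.5% in these data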;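 note: 0% = DMSO-only wells as the low control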
# A3G deaminase: inhibitors of human APOBEC3G DNA deaminase; Q9HC16; actives 0.28% (n = 330,000); inhibition, % at 20 µM; recombinant A3G, ssDNA deamination FAM/TAMRA fluorescence;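 active = inhibition of at least 40% at 20 µM, with no more than 30% in the related APOBEC3A deaminase screen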;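 note: plate controls were DMSO wells with A3G for no effect and wells lacking A3G enzyme for full effect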
# The depositor's hits bear a star; / = no result shown.
SMILES,APOBEC3A inh,CendR NRP1 mod,ADAM10 inh,ADAM17 inh,A3G deaminase
COc1cccc2cc(-c3nc(-c4cccs4)cs3)c(=O)oc12,0,47*,-10,0,-3
c1ccc(Nc2ncnc3c2oc2ccccc23)cc1,2,24*,-11,-4,1
CCn1c(-c2sc(-c3ccccc3)nc2C)n[nH]c1=S,-2,3,-14,-5,38
CCCn1c(C)cc(C(=O)CSc2nc3nc(C)cc(C)n3n2)c1C,2,33*,1,5,-4
CC(CO)(CO)NC(=O)c1ccc(C#Cc2cccc(F)c2)cn1,/,/,-124,-36,/
COC/C=C/C1=CC2=CC(=O)C(C)(OC(=O)c3cnc4ccccc4n3)C(=O)C2=CN1C(CO)CO (stereo not given),0,37*,-8,1,-5
CN(C)c1ccc(/C=C/c2ccc3ccccc3[n+]2C)cc1,27,-43,3,0,21
Cc1cc(NC(=O)CN(C)CC(=O)Nc2ccc(F)c(F)c2F)no1,0,2,-2,0,2
O=C(Nc1ccccn1)c1ccco1,-4,-6,-16,-4,-6
O=C([C@@H]1C[C@H]1c1ccccc1)N1CCC(Oc2cccnc2)CC1,/,/,8,-1,/
CC(C)C(=O)N[C@H]1[C@H](O)CCC[C@@]12C(=O)N(Cc1ccccc1)c1ccccc12,/,/,-2,3,/
CC(NCCOCCOc1ccccc1)c1ccccc1 (stereo not given),-1,26*,0,0,-2
CCOc1cccc(C=NNC(=O)C(=O)Nc2cccc(C(F)(F)F)c2)c1O,/,/,3,1,/
Nc1ccn([C@@H]2O[C@H](C(=O)NCc3ccc4c(c3)OCO4)[C@@H](O)[C@H]2O)c(=O)n1,/,26*,1,2,/
COc1ccc(S(=O)(=O)NC(C)C(=O)NC2CC2)cc1C (stereo not given),-5,28*,-24,-5,-5
CCOC(=O)C1=C(COc2ccccc2)NC(=O)NC1c1ccc(Cl)cc1 (stereo not given),-3,-3,-2,0,-8
CCC(=O)Nc1cccc(C(=O)/C=C/c2cccs2)c1,0,27*,-5,-4,-5
O=[N+]([O-])c1ccc(CN2CCN(c3ccccc3)CC2)o1,-9,28*,3,1,-8
CCC(CC)NC(=O)c1cc2c(C)nn(Cc3ccccc3Cl)c2s1,-3,5,3,3,-7
CCCOc1ccc(-c2nc(C#N)c(N3CCN(C)CC3)o2)cc1,10,34*,-255,-89,-5
COC(=O)c1cc2c(c3c4cc(F)ccc4n(S(=O)(=O)c4ccc(C)cc4)c13)C(=O)N(Cc1ccccc1)C2,/,/,-7,-2,/
C=CCC[C@@H](Cc1ccc(F)cc1)C(=O)OC[C@@H](Cc1c[nH]c2ccccc12)NC(=O)[C@H](CC=C)CC(=O)NCCO,-2,12,16,6,-7
N#Cc1ccc(OCc2nnc(SCC(=O)c3ccccc3)n2-c2ccccc2)cc1,-2,31*,-4,-3,-10
NC(=O)C1CCN(C(=O)C2CCC(=O)N(C3CCCCCC3)C2)CC1 (stereo not given),-1,0,-7,-1,-7
C=C1CCN(C(C(=O)OC)C(C)C)S(=O)(=O)c2ccc(F)cc21 (stereo not given),1,28*,-2,-2,-3
SMILES,APOBEC3A inh,CendR NRP1 mod,ADAM10 inh,ADAM17 inh,A3G deaminase
COc1ccc(NC(=S)NNC(=O)CCn2cc([N+](=O)[O-])cn2)cc1,-5,30*,8,-2,-8
NC1=CC(=O)C(=O)c2ccccc21,/,29*,-17,-3,/
CNC(=O)CSc1nnc(-c2ccco2)n1-c1cc(C)ccc1C,0,9,-13,-5,-4
COc1ccc(F)cc1C1=CC(=O)C[C@H](c2ccc3c(c2)OCO3)C1,1,25*,5,2,-6
CCCN(CC(=O)Nc1ccccc1C)C(=O)c1ccc(S(=O)(=O)N2CCCCCC2)cc1,-3,12,-14,-2,-9
C[C@@H](NC(=O)c1nc[nH]c1C(=O)NCc1ccccc1)c1ccccc1,-3,26*,3,6,-6

# Compound activity as filed in PubChem BioAssay.
